# In PubChem BioAssay (Tox21):
# Results filed as inconclusive are left out. A call without a number means that no potency is given here. The source made the active and inactive calls. Calls come from the whole dose curve; as a rule, active = well fitted cell-killing curve with a large enough effect in the repeat runs; inconclusive = weak or mixed curves, or effect the other way; inactive = flat fitted curve, though single readings scatter.
# Test: Nuclear factor erythroid 2-related factor 2/antioxidant responsive element (Nrf2/ARE) small molecule agonists: qHTS cell viability counter screen in human keratinocytes (AID 1919968); note: nearly all actives have a fitted effect of over 55% in size
# Settings: KeratinoSens HaCaT ARE cells viability, CellTiter-Fluor, 24 h; series mostly up to 92.4 µM
# Excerpt: U.S. Tox21 Program National Center for Advancing Translational Sciences [NCATS] Division of Preclinical Innovation [DPI] U.S. Environmental Protection Agency [EPA] National Institutes of Environmental Health Sciences [NIEHS] National Toxicology Program [NTP] U.S. Food and Drug Administration [FDA] Tox21 Assay Overview: Oxidative stress has been implicated in the pathogenesis of a variety of diseases ranging from cancer to neurodegeneration. The antioxidant response element (ARE) signaling pathway plays an important role in the amelioration of oxidative stress. The KeratinoSens (Givaudan, Switzerland) is an in vitro test method which quantifies luciferase induction as a measure of activation of Keap1-Nrf2-antioxidationt/electrophile response element (ARE) dependant pathway in HaCaT human keratinocytes stably transfected with a selectable plasmid. The KeratinoSens assay is a cell-based assay with a reporter cell line to detect potential skin sensitizers by their ability to induce the Nrf2/ARE-response. The activation of the report gene under culture conditions can be detected by ONE-Glo Luciferase Assay System (Promega, Madison, WI). This cell line has been used to screen the Tox21 10K compound library to identify agonists that induce oxidative stress. The cytotoxicity of the Tox21 compound library against the KS-ARE cell line was tested in parallel by measuring the cell viability using CellTiter- Fluor assay system (Promega, Madison, WI) in the same wells.
# Tox21 Assay Protocol Summary: HaCaT derived cell line KeratinoSens were dispensed at 1,500 cells/5uL/well in 1536-well white wall/solid bottom plates using a Multidrop Combi (ThermoFisher Scientific, Waltham, MA) dispenser. After the assay plates were incubated at 37 C/5% CO2 for 5 h, 23 nL of compounds dissolved in DMSO, positive controls or DMSO only was transferred to the assay plate by a pintool workstation (Kalypsys, San Diego, CA). The plates were incubated at 37 C/5% CO2 for 23 h, followed by addition of 1uL/well of CellTiter-Fluor reagent into the assay plates using a Flying Reagent Dispenser (Aurora Discovery, San Diego, CA) for cell viability readout that measures cytotoxicity. After 1 h incubation at 37 C/5% CO2 the fluorescence intensity was measured using a ViewLux (PerkinElmer, Shelton, CT) plate reader.
# Potency is the fitted concentration of half-maximal effect.
row,SMILES,Potency
1,CC(C)COC(=O)CCCCC(=O)OCC(C)C,inactive
2,C[C@@H](Oc1ccc(CNC(=O)c2cccnc2Oc2ccc3c(c2)OCO3)c(F)c1)C(=O)O,inactive
3,CC(C)(C)c1cc(CCC(=O)OCC(COC(=O)CCc2cc(C(C)(C)C)c(O)c(C(C)(C)C)c2)(COC(=O)CCc2cc(C(C)(C)C)c(O)c(C(C)(C)C)c2)COC(=O)CCc2cc(C(C)(C)C)c(O)c(C(C)(C)C)c2)cc(C(C)(C)C)c1O,inactive
4,CC(N=C(NC#N)Nc1ccncc1)C(C)(C)C (stereo not given),inactive
5,CCCc1nc(C)c2c(=O)[nH]c(-c3cc(S(=O)(=O)N4CCN(CC)CC4)ccc3OCC)nn12,inactive
6,CC(C)CCOC(=O)/C=C/c1ccccc1,inactive
7,Cc1ccc(OC(=O)CC(C)C)cc1,inactive
8,CCCC[N+](C)(CCCC)CCCC,inactive
9,CC(C)(O)c1ccc(C(C)(C)O)cc1,inactive
10,CCCCC(CC)C(=O)OCCOCCOCCOCCOC(=O)C(CC)CCCC (stereo not given),inactive
11,O=C(Nc1cccc(C(F)(F)F)c1)c1cc(Br)cc(Br)c1O,7.7 µM (active)
12,O=C(O)CN1C(=O)c2cccc3cccc(c23)C1=O,inactive
13,COC(C)=O,inactive
14,OCCCS,inactive
15,c1ccc(-c2nc[nH]c2-c2ccccc2)cc1,inactive
16,c1ccc(Cc2ccccc2)cc1,inactive
17,COc1ccc(/C=C/C(=O)c2ccc(OC)cc2OC)cc1,inactive
18,O=C(NS(=O)(=O)/C=C/c1cccs1)c1ccc(F)cc1Br,inactive
19,CCC(=O)Oc1ccc(/C(CC)=C(\CC)c2ccc(OC(=O)CC)cc2)cc1,inactive
20,OCc1c[nH]c2ccccc12,inactive

row,SMILES,Potency
1,O=S(=O)(O)c1cc(O)ccc1O,inactive
2,O=C(O)C(=O)Cc1ccccc1,inactive
3,O=C(c1ccccc1)c1ccc(O)cc1,inactive
4,Brc1ccccc1-c1ccccc1,inactive
5,CCc1cc(SCc2sc(-c3ccc(C(F)(F)F)cc3)nc2CN2CCN(c3ccc(OC)cc3)CC2)ccc1OCC(=O)O,54.5 µM (active)
6,CC(CO)(CO)CO,inactive
7,O=C1CC[C@@H](C(=O)O)N1,inactive
8,COC(=O)CCCCCCCC(=O)OC,inactive
9,CCCCCOC(=O)COc1cc(N2C(=O)C3=C(CCCC3)C2=O)c(F)cc1Cl,inactive
10,Cc1ccc2ccc(Cl)cc2n1,inactive
11,CN(C)C(=O)Oc1cccc([N+](C)(C)C)c1,inactive
12,Cc1cccc(OCCOc2cccc(C)c2)c1,inactive
13,N#Cc1ccccc1C#N,inactive
14,O=[N+]([O-])c1cc(C2CCCCC2)c(O)c([N+](=O)[O-])c1,19.3 µM (active)
15,CC(C)(C)c1cc(/C=C2\SC(=N)NC2=O)cc(C(C)(C)C)c1O,30.6 µM (active)
16,CC(=O)Oc1ccc(C2(c3ccc(OC(C)=O)cc3)Oc3ccccc3NC2=O)cc1,inactive
17,CC/C=C\C/C=C\C/C=C\CCCCCCCC(=O)OCC,inactive
18,CC(C)[C@H]1CC[C@H](C)C[C@@H]1O,inactive
19,Cc1cc(NC(=O)C(=O)O)cc(C)c1Oc1ccc(O)c2c1CCC2,inactive
20,O=C1C=CC(=O)N1c1ccc(Cc2ccc(N3C(=O)C=CC3=O)cc2)cc1,27.3 µM (active)
